# From PubChem BioAssay (NCATS)
# Records with an inconclusive call do not appear. A call without a number means that no potency is given here. Active and inactive are the calls of the source. Calls come from the whole dose curve; as a rule, active = well fitted inhibition curve with a large enough effect; inconclusive = small, poorly fitted or top-dose-only effect; inactive = no such curve, though single readings can be large or run the other way.
# Tested on: Zika virus NS2B-NS3 protease (linked construct)
# Assay: Primary screen NINDS Rhodamine qHTS for Zika virus inhibitors (AID 1347160); note: nearly all actives have a fitted effect of over 55% in size
# Details: purified NS2B-NS3 protease, Rhodamine110 substrate fluorescence; series mostly up to 57.1 µM
# In short: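 Kinetic fluorescence (Ex 480 nm, Em 540 nm) over 15 min with 1.5 microM Rhodamine110 peptide and 25 nM linked protease.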
# Potency is the fitted concentration of half-maximal effect.
row,Compound,Potency
1,O=C(Nc1ccc(C(O)(C(F)(F)F)C(F)(F)F)cc1)c1ccc(C(F)(F)F)cc1,inactive
2,O=C1c2ccc(Nc3ccc(F)cc3F)cc2CCc2ccc(OCC(O)CO)cc21 (centres undefined),inactive
3,C=C1C(=O)O[C@@H]2C[C@H](C)C3=CC(=O)[C@H](O)[C@@]3(C)C[C@H]12,inactive
4,C=C1C(=O)OC[C@@H]1C/C=C(\C)CC1CC(C)C(=O)O1 (some centres undefined),15.8 µM (active)
5,O=C1Cc2c([nH]c3ccc(Br)cc23)-c2ncccc2N1,inactive
6,CN1c2c(nc(N)[nH]c2=O)NC[C@@H]1CNc1ccc(C(=O)N[C@@H](CCC(=O)O)C(=O)O)cc1,inactive
7,CC(C)Nc1nc(Nc2ccccc2)nc(-c2ccccc2)n1,inactive
8,CCC/C=C/C=C/C1CC(O)C2(O)C(=O)OCC12 (centres undefined),20 µM (active)
9,C/C=C/C=C/C(=O)O[C@@H]1C=C2COC(=O)[C@]2(O)[C@@]2(C)CCCC(C)(C)[C@H]12,inactive
10,Cc1nc2cc(C(=O)NCc3ccccn3)nn2c(C)c1Cc1cccc(Cl)c1,inactive
11,C[C@@H](Nc1ncnc2[nH]c(-c3ccc(O)cc3)cc12)c1ccccc1,inactive
12,C/C=C(\C)[C@@H]1C(C)=C[C@@H]2[C@H]([C@@H]1/C=C/C=C/C(=O)O)[C@@H](C)CC[C@@H]2O,inactive
13,COc1cc(/C=C2\CC[C@H]3COC[C@@H](c4cc(F)c(F)c(F)c4)N3C2=O)ccc1-n1cnc(C)c1,inactive
14,COc1ccc(-c2c(C)nn3c(NCCN4CCOCC4)cc(C)nc23)cc1OC,inactive
15,CNCCC(c1cccs1)c1ccc(O)c2ccccc12 (centres undefined),inactive
16,CC1(C)CCCC2(C)C1C(OC(=O)/C=C/C=C/C=O)C=C1COC(=O)C12O (centres undefined),inactive
17,C/C=C(\C)C(=O)O[C@H]1C=C(CO)C(=O)[C@H](OC(C)=O)[C@H]1C(C)C,inactive
18,C=C1CCCC2(C)CCC(C(C)(C)OC3OC(C)C(O)C(O)C3OC(=O)/C(C)=C\C)CC12 (centres undefined),inactive
19,C=C1C(=O)O[C@@H]2/C=C(\C)CC/C=C(/C=O)[C@H](OC)[C@@H](OC(=O)C(C)C)[C@@H]12,inactive
20,COC(=O)C1=COC(O[C@@H]2O[C@H](CO[C@@H]3O[C@H](COC(=O)/C=C\c4ccc(O)cc4)[C@@H](O)[C@H](O)[C@H]3O)[C@@H](O)[C@H](O)[C@H]2O)C2C(CO)=CCC12 (some centres undefined),inactive

row,Compound,Potency
1,COc1cc(CN(CCN)C(=O)c2cccs2)ccc1OCc1ccccc1,inactive
2,C/C(=C\CO[C@@H]1O[C@H](CO[C@H]2OC[C@](O)(CO)[C@H]2O)[C@@H](O)[C@H](O)[C@H]1O)C(C)(C)O,inactive
3,C=C1/C(=C/C=C2\CCC[C@@]3(C)C2CCC3[C@H](C)/C=C/[C@@H](O)C2CC2)C[C@@H](O)C[C@@H]1O (some centres undefined),inactive
4,O=C(NCC(=O)N1CCCC1)Nc1ccc2cnccc2c1,inactive
5,C=CC(=O)Nc1cc(-n2c(=O)ccc3cnc4ccc(-c5ccc(NS(C)(=O)=O)cc5)cc4c32)ccc1C,inactive
6,CN(C)CC#CCCC(=O)C(O)(c1ccccc1)C1CCC1 (centres undefined),inactive
7,C=C1CC2OC(=O)C(=C)C2C(OC(=O)/C(C)=C\C)CC2(C)OC1=CC2=O (centres undefined),inactive
8,COc1ccc([C@H]2OC[C@H]3O[C@@H](O[C@H]4[C@@H]2NC[C@@H]4O)[C@H](O)[C@H]3O)cc1,inactive
9,CC(=O)O[C@@H]1[C@@H](OC(C)=O)[C@H](C)O[C@@H](O[C@H]2[C@@H]3C=CO[C@@H](O[C@@H]4O[C@H](CO)[C@@H](O)[C@H](O)[C@H]4O)[C@@H]3[C@@]3(CO)O[C@@H]23)[C@@H]1OC(=O)/C=C/c1ccccc1,inactive
10,C1=Cc2ccccc2C(=C2CCN(CCCCc3nn[nH]n3)CC2)c2ccccc21,inactive
11,C=C1C(=O)OC2/C=C(\CO)CC/C=C(\C=O)C(O)C(OC(=O)C(C)CC)C12 (centres undefined),inactive
12,C=C1CC[C@H]2C(=C)CC[C@H]3C(=C)C(=O)O[C@@H]3[C@@H]12,inactive
13,C=C1C(=O)O[C@@H]2[C@H]3C(C)=CC(=O)C3=C(C)CC[C@@H]12,inactive
14,COc1cc2c(cc1-c1c(C)noc1C)ncc1[nH]c(=O)n(C(C)c3ccccn3)c12 (centres undefined),inactive
15,CC(=O)O[C@@H]1CC2C(C)(C)C(=O)C=C[C@]2(C)C2CC[C@@]3(C)[C@H](c4ccoc4)OC(=O)[C@H]4O[C@]43[C@@]21C (some centres undefined),inactive
16,CCc1cnc(N2CCC(c3nc(COc4ccc(-n5cnnn5)cc4)cs3)CC2)nc1,inactive
17,COC(=O)N1CCC(n2ncc3c(N4CCOCC4)nc(-c4ccc(NC(=O)NC5CC5)cc4)nc32)CC1,inactive
18,Cc1cc(F)ccc1[C@H]1C[C@@H](N2CCN3C(=O)CC[C@H]3C2)CCN1C(=O)N(C)[C@H](C)c1cc(C(F)(F)F)cc(C(F)(F)F)c1,inactive
19,CC(=O)OC1CC(C)C2(CCC3(CC(=O)OC3O)O2)C2(C)CCCC(C)(C)C12 (centres undefined),inactive
